Compound activity: PubChem BioAssay, several laboratories
Hits are enriched below; roughly 1.2% of the tested compounds scored in any of these assays.
Furin inhibitor: human furin inhibition | purified furin, fluorogenic substrate cleavage | inhibition, % at 20 µM or 30 µM | 220,000 tested, 0.061% active | AID 463115; in the data active = inhibition above about 25%
p97 ATPase inh: human p97 ATPase inhibition | 220,000 tested, 0.42% active | P55072 | recombinant p97 ATPase, Kinase-Glo ATP luminescence, 3 h | inhibition, % at 8 µM; in the data active = inhibition above about 15%
FAS-TE inh: FAS thioesterase (human) inhibition. P49327. recombinant FAS-TE, OMFH fluorogenic substrate, fluorescence endpoint. 360,000 tested, 0.67% active. inhibition, % at 15 µM;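 active = compounds whose normalised, plate-corrected inhibition of enzyme fluorescence in the single-dose primary screen is 50% or more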
SUMO HTRF inh: inhibitors of human SUMOylation (UBC9); HTRF SUMOylation assay, SAE1/SAE2 + UBC9, in vitro; inhibition, % at 35 µM; 290,000 tested, 0.36% active; in the data active = inhibition above about 50%, passing the limit was not always enough
Target sequence (P63279 whole entry, looked up): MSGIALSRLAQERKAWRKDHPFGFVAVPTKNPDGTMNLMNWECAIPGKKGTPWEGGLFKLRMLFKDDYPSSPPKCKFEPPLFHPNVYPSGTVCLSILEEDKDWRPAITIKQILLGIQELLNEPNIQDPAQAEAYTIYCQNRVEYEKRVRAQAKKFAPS
PKD1 kinase inh: PKD1 (human) kinase inhibition; Q15139; PKD1 kinase fluorescence polarization assay; inhibition, % (test concentration not listed); 200,000 tested, 0.056% active; AID 797; in the data active = inhibition above about 50%
DTT redox prof: compounds producing H2O2 with reducing agent – biochemical, NIH compound library profiling, artefact control for MLSCN library redox annotation, primary screen; DTT-dependent redox cycling H2O2, phenol red/HRP absorbance; 100% = 100 µM peroxide control, 0% = buffer; activation, % at 10 µM; 200,000 tested, 0.03% active; AID 878;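 active = activation of at least 50% relative to the plate's high and low controls in the primary single-dose screen; inactive = activation below 50%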;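 also: compound incubated with DTT at 0.8 mM final as the reducing agent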
p97 confirm: confirmation of human p97 ATPase inhibitors | shares compounds with p97 ATPase inh | inhibition, % at 8 µM | recombinant p97 ATPase, Kinase-Glo ATP luminescence | 760 tested, 44% active;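 active = percent inhibition of p97 ATPase above a set limit, the primary screen's mean plus 3 SD, cut at about 15% in these data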
Hits are given with their value; n = inactive; x = not tested or not shown.

SMILES	Furin inhibitor	p97 ATPase inh	FAS-TE inh	SUMO HTRF inh	PKD1 kinase inh	DTT redox prof	p97 confirm
CCN(CC)CCSc1nc2ccccc2n1Cc1ccccc1	x	x	n	n	x	x	x
CN(CC(=O)NCCCN1CCOCC1)S(=O)(=O)c1ccc(Cl)cc1	x	x	n	x	x	x	x
Cc1cc(=O)n(C2CCS(=O)(=O)C2)[nH]1 (configuration not stated)	n	24.1	n	90.1	n	n	n
Cc1cc(N/N=C/c2ccc(O)cc2O)nc(N2CCOCC2)n1	n	15.2	n	n	x	x	16.6
CCOc1cc(/C=C2\C(=O)N(CCC#N)N=C2C)ccc1OCC(N)=O	n	17	n	n	n	n	n
COc1ccc2cc(C#N)c(SCC(=O)N3CC(=O)Nc4ccccc43)nc2c1	n	15.3	n	n	x	x	n
O=C1/C(=C/C=C/c2ccco2)SC(=S)N1NS(=O)(=O)c1ccccc1	n	15.8	n	60.0	x	x	n
CSc1nc(-c2ccc(Cl)cc2)c(C#N)c(=O)[nH]1	n	n	n	n	n	n	x
CC1CCCCC1NC(=O)COc1ccccc1C#N (configuration not stated)	x	x	n	x	x	x	x
COc1ccc(/C=C2\SC(=Nc3ccccc3)NC2=O)cc1	x	x	x	n	x	x	x
CC1=Nc2ccccc2/C1=C/c1sc(=S)n(-c2cccc(C(=O)O)c2)c1O	n	16.4	n	n	n	n	34.6
CCOC1=C2[C@@H](CN(S(=O)(=O)c3ccccc3C)[C@H]2c2ccc(Cl)cc2)[C@H]2C(=O)NC(=O)[C@H]2C1	x	x	n	x	x	x	x
Nc1cc(-c2ccncc2)c[nH]c1=O	n	22.7	n	n	n	n	n
Cc1[nH]c2ccccc2c1C(=O)COC(=O)CCS(=O)(=O)c1ccccc1Cl	n	26.7	n	n	n	n	30.0
COc1ccc([N+](=O)[O-])cc1NC(=O)C(C)N(C)Cc1ccc(Br)cc1 (configuration not stated)	n	n	n	n	n	n	x
CCOc1ccccc1C(=O)Nc1cc(Cl)ccc1O	n	17.6	n	n	n	n	23.2
O=C(Nc1ccc(Nc2ccncc2)cc1)c1ccc(Nc2ccnc3ccc([N+](=O)[O-])cc23)cc1	n	34.5	n	69.4	x	x	24.0
O=C(CC1CCCC1)Nc1ccc2c(c1)CCC2	n	46.2	n	n	n	n	n
O=C(OCC(=O)c1c[nH]c2ccccc12)c1ccc([N+](=O)[O-])s1	n	31.2	n	n	n	n	40.1
Nc1nc(N2CCOCC2)n[nH]1	n	17.2	n	n	n	n	n
CCCCn1nnnc1C(c1cc2ccccc2o1)N(C)Cc1ccc(Cl)cc1 (configuration not stated)	x	x	n	x	x	x	x
Cc1cc(=O)[nH]c2ccc(Cl)cc12	n	16	n	n	n	n	n
COc1cc(/C=C2\C(=O)N(CCC#N)N=C2C)ccc1OCC(=O)Nc1ccccc1	n	28.5	n	n	n	n	n
CCOC(=O)C1Nc2ccc(C(=O)O)cc2C2C=CCC12 (configuration not stated)	x	x	n	n	x	x	x
CC(Sc1nc2scc(-c3ccccc3)c2c(=O)[nH]1)C(=O)NC(N)=O (configuration not stated)	n	14.9	n	n	x	x	24.2
SMILES	Furin inhibitor	p97 ATPase inh	FAS-TE inh	SUMO HTRF inh	PKD1 kinase inh	DTT redox prof	p97 confirm
c1ccc(Cn2nnc3c(N4CCCCCC4)ncnc32)cc1	n	19.7	n	n	n	n	n
O=C(NNS(=O)(=O)c1ccccc1)c1cnn(-c2ccccc2)c1-n1cccc1	n	n	n	n	n	n	x
CCCCC(=O)NNC(=O)c1c(O)c2ccccc2[nH]c1=O	n	n	n	n	x	x	x
O=S(=O)(c1ccc2c(c1)OCCO2)N1CCN(Cc2ccc3c(c2)OCO3)CC1	n	n	n	n	n	n	x
COc1ccc(NC(=O)N2CCCC2C(=O)NCCc2ccccc2)cc1 (configuration not stated)	x	x	n	n	x	x	x
COc1ccccc1-c1nnc(NC(=O)C(C)SC2=NCCS2)s1 (configuration not stated)	n	17	n	n	n	n	20
CC(C)Nc1ccc(Nc2ccnc3cc4ccccc4cc23)cc1	n	28.7	n	n	x	x	32.7
Cc1ccc(Sc2nc(C)c([N+](=O)[O-])c(C)c2C#N)cc1	n	n	n	n	x	x	x
O=C(O)CC/C(=N/NC(=O)CNC(=O)c1ccc2c(c1)OCCO2)c1ccccc1	x	x	n	n	x	x	x
CCc1ccccc1NC(=O)C1CCN(c2cnccn2)CC1	x	x	n	n	x	x	x
Cc1nnc(N/N=C\c2ccc(-c3ccccc3[N+](=O)[O-])o2)n1N	n	17.2	n	n	n	n	n
NC(N)=NC(N)=Nc1cccc2ccccc12	n	n	n	n	x	x	x
COc1ccc2c(c1)OC[C@H]1[C@H]2N2C(=O)CN(C)C(=O)[C@@]2(C)[C@H]1c1ccccc1	x	x	n	x	x	x	x
CC(=O)Nc1sc(N/N=C\c2ccc(O)cc2)nc1-c1cccs1	n	16	n	n	x	x	23
COc1c(OC(C)=O)ccc(/C=C/c2ccc3cccc(OC)c3n2)c1[N+](=O)[O-]	n	n	n	n	n	n	x
CCOC(=O)/C(C(N)=NCCCO)=C(/O)c1ccccc1	n	n	n	n	n	n	x
CC(C)c1ccc(NC(=O)C(c2ccccc2)N2CC(=O)Nc3ccccc32)cc1 (configuration not stated)	n	15	n	n	n	n	n
COc1cccc(C(=O)COC(=O)CCCC(=O)NC2CCCCC2)c1	x	x	n	n	x	x	x
COc1ccc(C(=O)OC(C)C(=O)NC2CCCc3ccccc32)cc1OC (configuration not stated)	x	x	n	x	x	x	x
CC(=O)c1sc(C(C)(C)C)cc1NC(=O)/C=C/C(=O)O	n	15.2	n	n	x	x	n
COc1ccc(C(=O)N/N=C\c2coc3ccc(Cl)cc3c2=O)cc1	x	x	n	n	x	x	x
Cc1nn(C)c(C)c1N1C(=O)c2cccc3c(Br)ccc(c23)C1=O	n	n	n	n	n	n	x
CC1(C(=O)NCc2cccc(C(F)(F)F)c2)CCN1C1Cc2ccccc2C1 (configuration not stated)	x	x	n	x	x	x	x
COc1ccc(N2C(=O)CSC2c2ccc([N+](=O)[O-])cc2)cc1 (configuration not stated)	x	x	n	n	x	x	x
COc1ccc(C(=O)Nc2nnc(Cc3ccccc3)s2)c(OC)c1	x	x	n	n	x	x	x
Nc1nnc(-c2ccco2)s1	n	n	n	n	n	n	x
O=C(OCc1cccc(C(F)(F)F)c1)c1cc(S(=O)(=O)N2CCOCC2)ccc1F	x	x	n	x	x	x	x
Cc1cccc(C)c1NC(=O)COC(=O)c1cccnc1	n	17.4	n	n	n	n	n
